According to PubChem BioAssay (NCATS):
Inconclusive results are not listed. Values without a mark were called inactive. Calls of active or inactive are those of the source. Calls follow the shape of the dose curve; as a rule, active = well fitted curve in the direction sought with a large enough effect; inconclusive = small, poorly fitted or top-dose-only effect, or another doubt; inactive = no such curve, though single readings can be large; an effect the other way counts as inactive or inconclusive. Where a SMILES comes first, the peptide text is derived from it.

System: NIH3T3
Experiment: qHTS assay to identify novel small-molecules to repurpose for Merkel cell carcinoma treatment (AID 1296009); also: nearly all actives have a fitted effect of over 60% in size
Conditions: MCC and control cell lines, CellTiter-Glo viability, 72 h; at 44.8 µM (top of the series) unless noted
How it was run: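 Cell viability measured by CellTiter-Glo following 72 hr compound treatment at 37 degree celsius, with NPC and MIPE libraries tested in 8- and 11-point concentration series.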

| Compound | outcome |
| --- | --- |
| H-DPPDPDRFYGMM-NH2 | inactive [at 17.4 µM] |
| O=C(OC[C@H]1O[C@@H](Oc2ccccc2COC(=O)C2(O)C=CCCC2O)[C@H](O)[C@@H](O)[C@@H]1O)c1ccccc1 (some centres undefined) | inactive [at 17.4 µM] |
| Cc1cc(CNC(=O)c2cc(C(=O)NCc3ccc(F)c(C)c3)ncn2)ccc1F | inactive |
| CC(C)=CC1C[C@](C)(O)[C@@H]2[C@H]3CCC4[C@@]5(C)CC[C@H](O[C@@H]6OC[C@H](O)[C@H](O[C@@H]7O[C@H](CO[C@@H]8O[C@H](CO)[C@@H](O)[C@H](O)[C@H]8O)[C@@H](O)[C@H](O)[C@H]7O)[C@H]6O[C@@H]6O[C@@H](C)[C@H](O)[C@@H](O)[C@H]6O)C(C)(C)[C@@H]5CC[C@@]4(C)[C@@]34CO[C@@]2(C4)O1 (some centres undefined) | inactive [at 9.27 µM] |
| CC(=O)NCC1CN(c2ccc(-c3ccc(CNCc4cn[nH]n4)cc3)c(F)c2)C(=O)O1 (centres undefined) | inactive |
| COc1ccc([C@H]2OC[C@H]3[C@@H]2CO[C@@H]3c2ccc(O[C@@H]3O[C@H](CO)C(O)[C@H](O)[C@H]3O)c(OC)c2)cc1OC (some centres undefined) | inactive [at 17.4 µM] |
| C=C1CCC2C(C)(C(=O)OC)CCCC2(C)C1CCC1=CCOC1=O (centres undefined) | inactive |
| Cc1occc1C(=O)n1ccnc1 | inactive |
| O=C(CCc1ccccc1)c1c(O)c([C@@H]2O[C@H](CO)[C@@H](O)[C@H](O)[C@H]2O)c(O)c([C@@H]2O[C@H](CO)[C@@H](O)[C@H](O)[C@H]2O)c1O | inactive [at 17.4 µM] |
| Fc1cccc(CN(C2=NCCN2)c2c(Cl)cccc2Cl)c1 | inactive |
| C[C@]12CCC[C@](C)(C(=O)O)C1CCC13CC(CO)C(CCC12)C3 (some centres undefined) | inactive |
| O=C(OC[C@H]1O[C@@H](Oc2ccccc2CO)[C@H](O)[C@@H](O)[C@@H]1O)c1ccccc1 | inactive |
| C[C@H]1[C@@H](O)[C@H](O)C2[C@]3(C)C([C@@H](O)[C@H]4OC(=O)[C@@H]1[C@@]24C)[C@](C)(O)C=C[C@H]3O[C@@H]1O[C@H](CO)[C@@H](O)[C@H](O)[C@H]1O (some centres undefined) | inactive [at 17.4 µM] |
| COc1ccc(C(=O)NCc2cc(C(C)C)no2)cc1OC1CCN(C)CC1 | inactive |
| COc1c(-c2ccc(O)cc2)cc(OC)c2c1oc1cc(O)c(OC3OC(CO)C(O)C3O)cc12 (centres undefined) | inactive [at 17.4 µM] |

System: C33A
Experiment: Primary qHTS to identify gynecologic anti-cancer compounds using libraries of approved drugs and bioactive compounds (AID 1345084); also: % is scaled to controls: 0 for no effect and ±100 for the full control effect; nearly all actives have a fitted effect of over 55% in size
Conditions: Gynecologic cancer cell panel viability, ATPlite luminescence, 48 h; series mostly up to 57.5 µM; activity change, negative = cytotoxicity: at the top concentration
How it was run: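 Luminescence from the ATPlite ATP-monitoring reagent indicates viable cell number; lower signal means cytotoxicity. Cells received compound 16 h after seeding and were exposed for 48 h across five concentrations.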

| Compound | activity change, negative = cytotoxicity |
| --- | --- |
| COc1cc(/C=C/C(=O)O[C@H]2C[C@@H]3C(C(=O)O)=CO[C@@H](O[C@@H]4O[C@H](CO)[C@@H](O)[C@H](O)[C@H]4O)[C@@H]3[C@H]2C)ccc1O | -1.08% [at 25.3 µM] |
| H-DPPDPDRFYGMM-NH2 | 12.8% [at 25.3 µM] |
| CC1(C)C=Cc2c(ccc3c2N=C2C(C)(C)[C@@H]4C[C@]56CCCN5C(=O)[C@@]4(C[C@]23O)NC6=O)O1 | 9.97% [at 25.3 µM] |
| O=C(OC[C@H]1O[C@@H](Oc2ccccc2COC(=O)C2(O)C=CCCC2O)[C@H](O)[C@@H](O)[C@@H]1O)c1ccccc1 (some centres undefined) | -4.24% [at 25.3 µM] |
| Cc1cc(CNC(=O)c2cc(C(=O)NCc3ccc(F)c(C)c3)ncn2)ccc1F | 4.93% |
| CC(C)=CC1C[C@](C)(O)[C@@H]2[C@H]3CCC4[C@@]5(C)CC[C@H](O[C@@H]6OC[C@H](O)[C@H](O[C@@H]7O[C@H](CO[C@@H]8O[C@H](CO)[C@@H](O)[C@H](O)[C@H]8O)[C@@H](O)[C@H](O)[C@H]7O)[C@H]6O[C@@H]6O[C@@H](C)[C@H](O)[C@@H](O)[C@H]6O)C(C)(C)[C@@H]5CC[C@@]4(C)[C@@]34CO[C@@]2(C4)O1 (some centres undefined) | 25.2% [at 11.6 µM] |
| CC(=O)NCC1CN(c2ccc(-c3ccc(CNCc4cn[nH]n4)cc3)c(F)c2)C(=O)O1 (centres undefined) | -2.11% |
| COC(=O)[C@H](Cc1ccc([N+](=O)[O-])cc1)NC(=O)c1cccc2ccccc12 | 2.4% |
| Cn1nccc1-c1ccccc1Oc1ccc(S(=O)(=O)Nc2nccs2)cc1C#N | 22.6% |
| CSCC1OC(n2cnc3c(N)ncnc32)C(O)C1O (centres undefined) | -0.866% |
| COc1ccc([C@H]2OC[C@H]3[C@@H]2CO[C@@H]3c2ccc(O[C@@H]3O[C@H](CO)C(O)[C@H](O)[C@H]3O)c(OC)c2)cc1OC (some centres undefined) | 2.99% [at 25.3 µM] |
| CC1CCC2C(C(=O)O)=CC3(O)CC(C)(C)CC123 (centres undefined) | -0.501% |
| COc1cccc(CNc2ccc(S(=O)(=O)Nc3nc4ccccc4s3)cc2)c1O | 14.9% |
| CC(=O)NC(Cc1ccccc1)C(=O)NC(C(=O)O)C(C)C (stereo not drawn) (Ac-Phe-Val-OH; configuration not given here) | 14.1% |
| C=C1CCC2C(C)(C(=O)OC)CCCC2(C)C1CCC1=CCOC1=O (centres undefined) | -0.634% [at 38.5 µM] |
| CC1=C2CC3C(CCC3(C)O)C(C)(O)CC2OC1=O (centres undefined) | 14.6% |
| Cc1occc1C(=O)n1ccnc1 | -0.137% |
| COc1cc(C(CO)CO[C@@H]2O[C@H](CO)[C@@H](O)[C@H](O)[C@H]2O)ccc1O (some centres undefined) | -16.5% [at 38.5 µM] |
| O=C(O)CC1(O)C(=O)Nc2ccccc21 (centres undefined) | 12.6% |
| CN(C)C(=O)C(O)C(Cc1ccccc1)NC(=O)c1cc2cc(Cl)ccc2[nH]1 (centres undefined) | 10.7% |

| Compound | activity change, negative = cytotoxicity |
| --- | --- |
| O=C(CCc1ccccc1)c1c(O)c([C@@H]2O[C@H](CO)[C@@H](O)[C@H](O)[C@H]2O)c(O)c([C@@H]2O[C@H](CO)[C@@H](O)[C@H](O)[C@H]2O)c1O | -2.23% [at 25.3 µM] |
| CC(O)C1NC(=O)C2CCCN2C1=O (centres undefined) | 16.1% |
| CC1(C)OC(=O)CC(O)C2(C)C1CC(=O)C1(C)C2C(O)CC2(C)C(c3ccoc3)OC(=O)C3OC321 (centres undefined) | -9.79% [at 25.3 µM] |
| CC(=O)OC1CCC2(C)C(CCC3(C)C2CC=C2C4CC(C)(C)CCC4(C)CCC23C)C1(C)C(=O)O (centres undefined) | -5.73% [at 25.3 µM] |
| C=C(CCO)C(=O)OCC1OCC(OC(=O)C(=C)CCO[C@@H]2O[C@H](COC(=O)C(=C)CCO[C@@H]3O[C@H](CO)[C@@H](O)[C@H](O)[C@H]3O)[C@@H](O)[C@H](O)[C@H]2O)C(O)C1O (some centres undefined) | -8.34% [at 25.3 µM] |
| CC(C)C1CCC(CO)=CC1/C=C(\CO)C(=O)OCC1(O)CCC(C(C)C)C2C=C(C(=O)O)COC(=O)C21 (centres undefined) | 1.48% [at 25.3 µM] |
| Fc1cccc(CN(C2=NCCN2)c2c(Cl)cccc2Cl)c1 | -2.7% |
| C[C@]12CCC[C@](C)(C(=O)O)C1CCC13CC(CO)C(CCC12)C3 (some centres undefined) | 3.39% [at 38.5 µM] |
| O=C(/C=C/c1ccc(O)cc1)OC[C@H]1O[C@H](O[C@@]2(CO)O[C@@H](CO)[C@H](O)[C@H]2O)[C@H](O)[C@@H](O)[C@@H]1O | 6.94% [at 25.3 µM] |
| c1ccc2c(Nc3nnc(-c4ccncc4)s3)cccc2c1 | -17% |
| C/C=C/C=C/C=C/C(=O)O[C@@H]1[C@@H](OC)C2=C(C(=O)N(C(CCC(=O)O)C(=O)O)C2)[C@@]2(C)CCCC(C)(C)[C@H]12 (some centres undefined) | 0.103% [at 25.3 µM] |
| O=C(OC[C@H]1O[C@@H](Oc2ccccc2CO)[C@H](O)[C@@H](O)[C@@H]1O)c1ccccc1 | 16.7% [at 38.5 µM] |
| C[C@H]1[C@@H](O)[C@H](O)C2[C@]3(C)C([C@@H](O)[C@H]4OC(=O)[C@@H]1[C@@]24C)[C@](C)(O)C=C[C@H]3O[C@@H]1O[C@H](CO)[C@@H](O)[C@H](O)[C@H]1O (some centres undefined) | -4.62% [at 25.3 µM] |
| COc1ccc(C(=O)NCc2cc(C(C)C)no2)cc1OC1CCN(C)CC1 | 12.2% |
| COC(=O)C1C(O)CCC2CN3CCc4c([nH]c5ccccc45)C3CC21 (centres undefined) | -0.622% [at 38.5 µM] |
| CC(C)=C1C[C@@]2(C)C(=CC1=O)CC[C@@H](O)[C@@H]2C | -18.3% |
| Cc1ccccc1NC(=O)Nc1ccc(CN2C(=O)N([C@@H](CC(C)C)C(=O)N[C@@H](CC(=O)O)c3ccccc3)C(=O)C2(C)C)cc1 | 6.45% |
| CCOC(=O)C(CCc1ccccc1)NC1CCCN2CCCC(C(=O)O)N2C1=O (centres undefined) | 18.2% |
| COc1c(-c2ccc(O)cc2)cc(OC)c2c1oc1cc(O)c(OC3OC(CO)C(O)C3O)cc12 (centres undefined) | 5.37% [at 25.3 µM] |
